The list shows a part of the results. Activity calls are given as the source filed them. Unless noted, how the calls were made is not given here.
What was measured:
[1] = PPC-1 cell viability loss – ATP content luminescence, cytotoxicity control for TRAIL apoptosis potentiator project, confirmation (AID 1447;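 active means reconfirmed compounds whose average cytotoxicity reaches 50% or more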;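 further: 0% = DMSO-treated cells and 100% = wells holding medium but no cells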); conditions: PPC-1 viability, ATPlite luminescence, overnight; at 5 µM; stronger effect = higher value
[2] = target: Sentrin-specific protease 8 (Homo sapiens) (UniProt Q96LD8); assay: human SENP8 peptidase blockers, hit retest – biochemical, luminescence, single concentration, confirmation (AID 488912;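 active means mean inhibition across replicates above about 50%, limit read from the data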); conditions: Recombinant SENP8, Z-RLRGG-aminoluciferin luminescence, 60 min; at 12.5 µM; stronger effect = higher value
Chain of Sentrin-specific protease 8 (Homo sapiens) (Q96LD8 whole entry, looked up, the tested form may be a part): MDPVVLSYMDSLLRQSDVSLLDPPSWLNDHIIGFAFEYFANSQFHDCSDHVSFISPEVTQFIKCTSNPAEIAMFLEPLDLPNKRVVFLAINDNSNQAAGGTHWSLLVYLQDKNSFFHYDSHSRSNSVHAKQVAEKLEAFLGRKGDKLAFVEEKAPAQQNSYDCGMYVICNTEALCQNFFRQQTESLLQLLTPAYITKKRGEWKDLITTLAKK

[3] = target: Sentrin-specific protease 6 (Homo sapiens) (UniProt Q9GZR1); assay: inhibition of human SENP6 catalytic domain – biochemical, luminescence, single concentration, confirmation (AID 488915;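 active means mean inhibition above about 50% in the one-dose retest, limit read from the data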); conditions: recombinant SENP6, Z-RLRGG-aminoluciferin luminescence; at 12.5 µM; stronger effect = higher value
Chain of Sentrin-specific protease 6 (Homo sapiens) (Q9GZR1 628-1112 limits assumed): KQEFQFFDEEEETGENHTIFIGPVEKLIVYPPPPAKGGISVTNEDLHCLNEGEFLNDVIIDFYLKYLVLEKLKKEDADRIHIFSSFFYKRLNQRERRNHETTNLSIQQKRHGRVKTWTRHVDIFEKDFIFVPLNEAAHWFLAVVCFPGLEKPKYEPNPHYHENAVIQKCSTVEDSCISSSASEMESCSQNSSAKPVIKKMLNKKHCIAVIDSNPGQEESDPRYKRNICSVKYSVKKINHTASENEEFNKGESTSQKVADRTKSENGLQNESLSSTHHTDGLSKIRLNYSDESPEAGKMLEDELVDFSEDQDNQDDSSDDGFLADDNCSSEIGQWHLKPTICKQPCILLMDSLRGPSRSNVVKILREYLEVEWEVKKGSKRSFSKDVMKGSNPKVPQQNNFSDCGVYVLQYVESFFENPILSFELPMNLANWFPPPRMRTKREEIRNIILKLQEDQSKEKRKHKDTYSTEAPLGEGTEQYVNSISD

[4] = target: Sentrin-specific protease 7 (Homo sapiens) (UniProt Q9BQF6); assay: human SENP7 peptidase blockers, hit retest – biochemical, luminescence, single concentration, confirmation (AID 488917;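 active means mean inhibition above about 50% in the one-dose retest, limit read from the data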); conditions: recombinant SENP7, Z-RLRGG-aminoluciferin luminescence, 40 min; at 12.5 µM; stronger effect = higher value
Chain of Sentrin-specific protease 7 (Homo sapiens) (Q9BQF6 706-1050 limits assumed): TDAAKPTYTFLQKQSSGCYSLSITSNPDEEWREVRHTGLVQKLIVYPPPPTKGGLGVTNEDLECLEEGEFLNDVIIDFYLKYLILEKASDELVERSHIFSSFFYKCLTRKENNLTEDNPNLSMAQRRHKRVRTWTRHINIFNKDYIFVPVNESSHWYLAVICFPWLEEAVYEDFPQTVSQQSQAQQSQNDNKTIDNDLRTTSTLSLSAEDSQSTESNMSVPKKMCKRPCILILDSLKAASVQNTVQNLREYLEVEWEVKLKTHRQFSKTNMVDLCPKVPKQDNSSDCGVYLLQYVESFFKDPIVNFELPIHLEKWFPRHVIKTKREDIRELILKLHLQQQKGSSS

Caspase-3 (Homo sapiens) = Caspase-3 (Homo sapiens) (UniProt P42574); assay: human caspase-3 activity blockade, out-of-family – biochemical, single concentration, selectivity assay for SENP inhibitor project, confirmation (AID 488918;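 active means mean inhibition above about 50%, limit read from the data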;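 further: plate controls were enzyme with DMSO for no effect and wells without caspase-3 for full effect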); conditions: purified caspase-3, Z-DEVD-aminoluciferin luminescence, 60 min; at 12.5 µM; stronger effect = higher value
Chain of Caspase-3 (Homo sapiens) (P42574 28-227 limits assumed): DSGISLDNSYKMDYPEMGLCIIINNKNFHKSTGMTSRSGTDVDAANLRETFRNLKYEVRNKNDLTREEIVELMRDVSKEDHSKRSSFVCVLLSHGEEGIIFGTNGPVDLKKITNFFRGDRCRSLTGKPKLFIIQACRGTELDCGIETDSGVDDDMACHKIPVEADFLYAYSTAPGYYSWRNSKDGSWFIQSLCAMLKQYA

[5] = Ultra-Glo luciferase signal interference – biochemical, single concentration, SENP8 reaction pre-completed, artefact control for SENP inhibitor project, confirmation (AID 488919;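 active means mean inhibition above about 50% when retested at one dose, limit read from the data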;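 further: plate controls were DMSO wells with completed reaction for no effect and substrate without enzyme for full effect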); conditions: Pre-incubated SENP8/Z-RLRGG-aminoluciferin, luciferase luminescence interference; at 12.5 µM; stronger effect = higher value
[6] = target: Tumor necrosis factor receptor superfamily member 10B (Homo sapiens) (UniProt O14763); assay: viability loss of caspase-8 NB7 cells with TRAIL – with/without TRAIL, luminescence panel, confirmation (AID 651596; in the data active means activity above about 50%); conditions: NB7 neuroblastoma + caspase-8, TRAIL sensitization, NB7 Caspase-8, with TRAIL, mean of runs, at 10 µM, stronger effect = higher value
Chain of Tumor necrosis factor receptor superfamily member 10B (Homo sapiens) (O14763 whole entry, looked up): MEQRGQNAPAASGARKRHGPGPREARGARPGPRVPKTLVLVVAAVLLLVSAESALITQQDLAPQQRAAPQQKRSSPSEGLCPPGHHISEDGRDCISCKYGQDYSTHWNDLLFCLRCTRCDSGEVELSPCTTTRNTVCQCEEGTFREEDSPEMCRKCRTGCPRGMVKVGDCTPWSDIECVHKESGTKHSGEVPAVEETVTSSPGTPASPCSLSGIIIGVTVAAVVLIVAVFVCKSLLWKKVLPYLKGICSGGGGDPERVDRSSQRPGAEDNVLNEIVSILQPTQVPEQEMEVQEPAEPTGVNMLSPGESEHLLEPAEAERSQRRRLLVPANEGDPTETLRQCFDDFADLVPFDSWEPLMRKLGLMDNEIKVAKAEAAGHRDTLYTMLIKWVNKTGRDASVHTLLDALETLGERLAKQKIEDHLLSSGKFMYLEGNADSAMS

[7] = as above; conditions: NB7 neuroblastoma + caspase-8, without TRAIL, NB7 Caspase-8, without TRAIL, mean of runs, at 10 µM
[8] = Brca1-Bard1 BiLC signal decrease – luminescence, single concentration, counter-screen for Mdm2/MdmX interaction inhibitor project, confirmation (AID 504668); conditions: Brca1/Bard1 bimolecular luciferase complementation counterscreen, at 8 µM, stronger effect = higher value
[9] = lowers stimulated NF-kB luciferase signal in Jurkat – cell-based, luminescence, single concentration, T-cell NF-kB inhibitor project, confirmation (AID 435020;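 active means inhibition reaching about 45% at 4 µM in either replicate, limit read from the data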;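 further: plate controls were PMA/ionomycin stimulated DMSO wells for no effect and unstimulated DMSO wells for full effect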); conditions: PMA/ionomycin-induced, 16 h, at 4 µM, stronger effect = higher value
[10] = target: Protein Mdm4 (Homo sapiens) + E3 ubiquitin-protein ligase Mdm2 (Homo sapiens) (UniProt O15151+Q00987); assay: human Mdm2/MdmX binding disruption – cell-based, luminescence, single concentration, set 2, confirmation (AID 504601;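 active means mean inhibition of the luminescence signal across two replicates at or above 26 percent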); conditions: SaOS-2 split-luciferase Mdm2/MdmX complementation, at 8 µM, stronger effect = higher value
Chain of Protein Mdm4 (Homo sapiens) + E3 ubiquitin-protein ligase Mdm2 (Homo sapiens) (O15151 whole entry, looked up): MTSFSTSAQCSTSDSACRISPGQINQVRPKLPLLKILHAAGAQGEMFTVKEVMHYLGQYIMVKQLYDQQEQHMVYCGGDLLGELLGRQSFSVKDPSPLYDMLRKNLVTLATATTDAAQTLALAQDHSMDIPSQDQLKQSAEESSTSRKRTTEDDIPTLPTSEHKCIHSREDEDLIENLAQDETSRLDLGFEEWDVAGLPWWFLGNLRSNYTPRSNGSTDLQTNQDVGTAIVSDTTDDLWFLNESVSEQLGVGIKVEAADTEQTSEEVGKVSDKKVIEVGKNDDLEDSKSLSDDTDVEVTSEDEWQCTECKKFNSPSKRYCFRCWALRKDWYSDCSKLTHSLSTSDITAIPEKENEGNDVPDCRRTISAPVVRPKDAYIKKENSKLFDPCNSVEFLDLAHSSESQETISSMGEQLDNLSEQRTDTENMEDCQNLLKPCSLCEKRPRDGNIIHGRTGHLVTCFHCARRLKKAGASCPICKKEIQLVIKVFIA
Chain of Protein Mdm4 (Homo sapiens) + E3 ubiquitin-protein ligase Mdm2 (Homo sapiens) (Q00987 whole entry, looked up): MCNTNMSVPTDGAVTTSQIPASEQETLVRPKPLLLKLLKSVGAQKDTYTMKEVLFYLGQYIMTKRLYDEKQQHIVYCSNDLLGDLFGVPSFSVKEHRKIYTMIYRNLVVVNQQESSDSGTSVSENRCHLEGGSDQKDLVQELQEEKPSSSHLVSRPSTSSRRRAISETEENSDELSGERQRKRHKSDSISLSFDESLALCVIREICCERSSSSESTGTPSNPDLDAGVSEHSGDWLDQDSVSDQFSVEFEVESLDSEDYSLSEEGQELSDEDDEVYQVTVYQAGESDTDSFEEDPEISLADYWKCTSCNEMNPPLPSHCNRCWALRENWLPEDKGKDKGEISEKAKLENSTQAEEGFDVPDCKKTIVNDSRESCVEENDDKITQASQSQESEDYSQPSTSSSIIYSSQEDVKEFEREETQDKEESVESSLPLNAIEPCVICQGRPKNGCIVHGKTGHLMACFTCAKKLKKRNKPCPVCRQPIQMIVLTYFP

[11] = apoptosome-driven caspase-3 activation blockers – biochemical, fluorescence, DEVD-Rh110, 20 µM, confirmation (AID 504614;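 active means mean inhibition of at least 40% at 20 µM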;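 further: plate controls were DMSO wells for no effect and DEVD-CHO caspase inhibitor control wells for full effect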); conditions: reconstituted apoptosome, caspase-3 DEVD-Rh110 fluorescence; at 20 µM; stronger effect = higher value
[12] = detection-step artefacts after completed caspase reaction – biochemical, fluorescence, Rh110, 20 µM, artefact control for Apaf-1 inhibitor project, confirmation (AID 504615;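 active means signal rise of 40% or more at 20 µM, treated as a fluorescence artifact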); conditions: quenched caspase reaction, at 20 µM, stronger effect = higher value
[13] = fluorescence interference of Apaf-1 inhibitor hits, dose response, artefact control for Apaf-1 inhibitor project (AID 588538); conditions: fluorescence interference counterscreen, Apaf-1 assay format

Q: What does the source list for COc1cccc(-c2nc3ccc(N4CCN(C)CC4)cc3[nH]2)c1?
A: cytotoxicity [1]: 82.3% (active); inhibition [2]: 74.8% (active); inhibition [3]: 67.2% (active); inhibition [4]: 88.2% (active); inhibition (Caspase-3 (Homo sapiens)): 87% (active); inhibition [5]: 25.4% (inactive); activity [6]: 90.4%; activity [7]: 87.8%

Q: With C/C=C(\C)C(=O)OC1C(C)=C2C(C1OC(=O)CCCCC)C(C)(OC(C)=O)CC(OC(=O)CCC)C1(O)C2OC(=O)C1(C)O (stereo unspecified) as the compound, how does the inhibition [8] read?
A: 24.1% (active)

Q: Which inhibition [8] does the source give for C[C@@H]1O[C@@H](O[C@H]2C[C@@H](O)[C@]3(CO)[C@@H]4C(CC[C@]3(O)C2)[C@@]2(O)CC[C@H](C3COC(=O)C3)[C@@]2(C)C[C@H]4O)[C@H](O)[C@H](O)[C@H]1O (stereo partly specified) here?
A: 24.4% (active)

Q: For CCOc1cccc(CNCCc2c(C)[nH]c3ccc(OC(F)(F)F)cc23)c1O, which inhibition [8] is on record?
A: 29.9% (active)

Q: With CN(C)c1ccc(-[n+]2c(-c3ccccc3)cc(-c3ccccc3)cc2-c2ccccc2)cc1 as the compound, how does the inhibition [8] read?
A: 23.3% (active)

Q: Which inhibition [8] does the source give for C[C@@H]1O[C@@H](O[C@H]2C[C@@H](O)[C@]3(CO)[C@H]4[C@H](O)C[C@]5(C)[C@@H](C6COC(=O)C6)CC[C@]5(O)[C@@H]4CC[C@]3(O)C2)[C@H](O)[C@H](O)[C@H]1O (stereo partly specified) here?
A: 26.8% (active)

Q: Which inhibition [9] does the source give for Cc1cc2ccccn2c1C(C[N+](=O)[O-])c1c(F)cccc1Cl (stereo unspecified) here?
A: 6.25% (inactive)

Q: And the inhibition [10]?
A: 33% (active)

Q: What about the inhibition [8] of the same compound?
A: 29.6% (active)

Q: With COc1ccc2c(c1)/C(=C/c1cnc[nH]1)C(=O)N2 as the compound, how does the inhibition [8] read?
A: 32.2% (active)

Q: Which inhibition [8] does the source give for O=Cc1cn(Cc2ccc(F)cc2Cl)c2ccccc12 here?
A: 35.1% (active)

Q: What does the source list for CCCCCn1c(=O)c(C(=O)Nc2c(C)n(C)n(-c3ccccc3)c2=O)c(O)c2ccccc21?
A: inhibition [11]: 42.9% (active); activation (fluorescence interference) [12]: -2.75% (inactive); IC50 [13]: > 100 µM (inactive)
